Laboratory results from PubChem BioAssay AID1159580 (chemical genetic matrix, 2015).
“And” between values parts separate entries of the source, which are not always exact repeats. Equal entries are not always repeated. In all, about 5,500 compounds went through this assay and about 2,000 (36%) were called active. Another 18% or so got no clear call; they are omitted. Rule as the data show it: active = normalized growth mostly below about 0.91 (no sharp cut-off); inconclusive = no clear call, values can overlap the other calls; inactive = mostly above about 0.92. The list shows a part of the results.

Experiment: chemical genetic growth profiling, strain panel (AID 1159580);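 also: tested at 20 µM; growth read once vehicle control cultures reached saturation at 30 °C; 1 = growth at the plate median or of vehicle wells; lower values mean less growth of the strain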
Conditions: S. cerevisiae deletion strains, growth OD

Measured: normalized growth

COC(=O)C[C@H]1C2(C)CC34OC5(C)O[C@@]6([C@H](OC(C)=O)C(OC(C)=O)[C@]7(C)C(/C(=C(/O)C(C)C)C(=O)O[C@H]7c7ccoc7)[C@@]6(O5)[C@H](OC(C)=O)[C@@]3(O)C2OC(=O)C(C)C)[C@]14C (stereo partly drawn)
inactive: locus YAL021C, strain ccr4, hits give low values 1.01 | locus YAL026C, strain drs2, hits give low values 0.995 | locus YAL030W, strain snc1, hits give low values 0.997 | locus YBL061C, strain skt5, hits give low values 1.01 | locus YBR009C, strain hhf1, hits give low values 1.01 | locus YBR021W, strain FUR4, hits give low values 1.06 | locus YBR023C, strain chs3, hits give low values 1 | locus YBR171W, strain sec66, hits give low values 0.994 | locus YBR229C, strain ROT2, hits give low values 0.955 | locus YBR231C, strain swc5, hits give low values 1 | locus YBR279W, strain paf1, hits give low values 0.996 | locus YCL011C, strain gbp2, hits give low values 0.989 | locus YCL016C, strain dcc1, hits give low values 1.02 | locus YCL029C, strain bik1, hits give low values 1.01 | locus YCL061C, strain MRC1, hits give low values 1 | locus YCL069W, strain vba3, hits give low values 0.998 | locus YCR088W, strain abp1, hits give low values 0.992 | locus YDL005C, strain med2, hits give low values 0.982 | locus YDL035C, strain GPR1, hits give low values 0.976 | locus YDL040C, strain nat1, hits give low values 0.978 | locus YDL074C, strain BRE1, hits give low values 0.986 | locus YDL101C, strain DUN1, hits give low values 1 | locus YDL134C, strain PPH21, hits give low values 1.02 | locus YDL185W, strain tfp1, hits give low values 0.956 | locus YDL192W, strain arf1, hits give low values 0.986 | locus YDR001C, strain nth1, hits give low values 1 | locus YDR069C, strain doa4, hits give low values 1 | locus YDR101C, strain arx1, hits give low values 1 | locus YDR137W, strain rgp1, hits give low values 0.953 | locus YDR159W, strain sac3, hits give low values 0.975 | locus YDR162C, strain NBP2, hits give low values 0.973 | locus YDR195W, strain ref2 0.959 | locus YDR297W, strain sur2, hits give low values 1.02 | locus YDR318W, strain mcm21, hits give low values 0.994 | locus YDR334W, strain swr1, hits give low values 0.991 | locus YDR335W, strain msn5, hits give low values 0.993 | locus YDR388W, hits give low values 0.994 | locus YDR392W, strain spt3, hits give low values 1.05 | locus YDR502C, strain sam2, hits give low values 1.03 | locus YEL003W, strain gim4, hits give low values 0.995 | locus YEL037C, strain rad23, hits give low values 0.997 | locus YEL061C, strain CIN8 (second series), hits give low values 0.994 | locus YEL061C, strain CIN8, hits give low values 1 | locus YER015W, strain faa2, hits give low values 1.01 | locus YER016W, strain bim1, hits give low values 0.981 | locus YER110C, hits give low values 0.992 | locus YER111C, strain swi4, hits give low values 0.985 | locus YER155C, strain BEM2 (second series), hits give low values 1.01 | locus YER155C, strain BEM2, hits give low values 1.01 | locus YER167W, strain BCK2, hits give low values 0.99 | locus YFR010W, strain ubp6, hits give low values 0.982 | locus YGL078C, strain dbp3, hits give low values 0.98 | locus YGL086W, strain mad1, hits give low values 1.01 | locus YGL167C, strain pmr1, hits give low values 0.995 | locus YGL173C, strain kem1, hits give low values 0.997 | locus YGL227W, strain vid30, hits give low values 0.987 | locus YGL240W, strain doc1, hits give low values 0.975 | locus YGL248W, strain PDE1, hits give low values 0.997 | locus YGL253W, strain hxk2, hits give low values 0.975 | locus YGR078C, strain PAC10, hits give low values 1 | locus YGR135W, strain pre9, hits give low values 1.06 | locus YGR252W, strain gcn5, hits give low values 1.04 | locus YHR013C, strain ard1, hits give low values 1 | locus YHR027C, strain rpn1, hits give low values 1.02 | locus YHR030C, strain SLT2, hits give low values 0.947 | locus YHR079C, strain IRE1 (second series), hits give low values 0.997 | locus YHR079C, strain IRE1, hits give low values 0.983 | locus YHR094C, strain hxt1, hits give low values 0.998 | locus YHR129C, strain ARP1, hits give low values 1 | locus YHR142W, strain chs7, hits give low values 1 | locus YHR200W, strain rpn10, hits give low values 0.996 | locus YIL066C, strain RNR3, hits give low values 0.963 | locus YIL073C, strain SPO22, hits give low values 0.966 | locus YIL125W, strain kgd1, hits give low values 1 | locus YIR030C, strain dcg1, hits give low values 1 | locus YJL092W, strain hpr5, hits give low values 0.997 | locus YJL095W, strain BCK1 (second series), hits give low values 1 | locus YJL095W, strain BCK1, hits give low values 1.02 and 0.966 | locus YJL115W, strain asf1, hits give low values 0.989 | locus YJL129C, strain trk1, hits give low values 0.975 | locus YJL134W, strain LCB3, hits give low values 0.994 | locus YJL154C, strain vps35, hits give low values 1 | locus YJL164C, strain tpk1, hits give low values 1.01 | locus YJL166W, strain qcr8, hits give low values 0.983 | locus YJL168C, strain set2, hits give low values 1.01 | locus YJL187C, strain SWE1 (second series), hits give low values 1.01 | locus YJL187C, strain SWE1, hits give low values 1.01 | locus YJR066W, strain TOR1, hits give low values 0.928 | locus YJR075W, strain HOC1, hits give low values 1.02 | locus YKL009W, strain mrt4, hits give low values 0.979 | locus YKL068W, hits give low values 0.986 | locus YKL160W, strain elf1, hits give low values 1.01 | locus YKR001C, strain vps1, hits give low values 1 | locus YKR026C, strain gcn3, hits give low values 0.995 | locus YKR091W, strain srl3, hits give low values 0.996 | locus YLL001W, strain dnm1, hits give low values 1.02 | locus YLL026W, hits give low values 0.987 | locus YLL041C, strain sdh2, hits give low values 0.988 | locus YLR027C, strain aat2, hits give low values 1 | locus YLR039C, strain RIC1, hits give low values 0.863 | locus YLR058C, strain SHM2, hits give low values 0.987 | locus YLR102C, strain apc9, hits give low values 1 | locus YLR113W, strain HOG1, hits give low values 1.01 | locus YLR221C, strain rsa3, hits give low values 0.992 | locus YLR258W, strain gsy2, hits give low values 1.01 | locus YLR262C, strain YPT6 (second series), hits give low values 0.924 | locus YLR268W, strain sec22, hits give low values 0.986 | locus YLR320W, strain mms22, hits give low values 0.988 | locus YLR342W, strain FKS1, hits give low values 0.996 | locus YLR357W, strain rsc2, hits give low values 0.997 | locus YLR370C, strain arc18, hits give low values 0.99 | locus YLR371W, strain rom2, hits give low values 0.99 | locus YLR384C, strain iki3, hits give low values 0.994 | locus YLR418C, strain cdc73, hits give low values 1.07 | locus YML016C, strain PPZ1, hits give low values 0.995 | locus YML032C, strain rad52, hits give low values 0.982 | locus YML120C, strain ndi1, hits give low values 0.995 | locus YML124C, strain tub3, hits give low values 1.01 | locus YMR058W, strain fet3, hits give low values 1.01 | locus YMR078C, strain ctf18, hits give low values 0.998 | locus YMR125W, strain sto1, hits give low values 1.01 | locus YMR129W, hits give low values 0.997 | locus YMR205C, strain PFK2, hits give low values 0.992 | locus YMR223W, strain ubp8, hits give low values 1.02 | locus YMR231W, strain pep5, hits give low values 0.957 | locus YMR263W, strain SAP30, hits give low values 0.992 | locus YMR307W, strain GAS1, hits give low values 0.926 | locus YNL067W, strain RPL9B, hits give low values 1.02 | locus YNL071W, strain lat1, hits give low values 0.998 | locus YNL153C, strain GIM3, hits give low values 1.02 | locus YNL183C, strain NPR1, hits give low values 0.954 | locus YNL209W, strain ssb2, hits give low values 0.994 | locus YNL233W, strain BNI4, hits give low values 1.04 | locus YNL248C, strain rpa49, hits give low values 0.989 | locus YNL250W, strain rad50, hits give low values 0.987 | locus YNL271C, strain bni1, hits give low values 0.999 | locus YNL298W, strain CLA4, hits give low values 0.994 | locus YNL307C, strain MCK1, hits give low values 1.01 | locus YNL322C, strain KRE1 (second series), hits give low values 0.982 | locus YNR049C, strain mso1, hits give low values 0.994 | locus YNR052C, strain pop2, hits give low values 1.02 | locus YOL012C, strain htz1 1.3 | locus YOL147C, strain pex11, hits give low values 1.01 | locus YOR001W, strain rrp6, hits give low values 0.947 | locus YOR061W, strain CKA2, hits give low values 0.962 | locus YOR069W, strain VPS5, hits give low values 1 | locus YOR070C, strain gyp1, hits give low values 0.987 | locus YOR080W, strain dia2, hits give low values 0.977 | locus YOR083W, strain WHI5, hits give low values 1.02 | locus YOR106W, strain vam3, hits give low values 1.01 | locus YOR136W, strain idh2, hits give low values 1 | locus YOR144C, strain elg1, hits give low values 1 | locus YOR184W, strain ser1, hits give low values 0.987 | locus YOR231W, strain MKK1, hits give low values 0.981 | locus YOR265W, strain rbl2, hits give low values 0.994 | locus YOR270C, strain vph1, hits give low values 0.87 | locus YOR290C, strain snf2, hits give low values 0.979 | locus YOR316C, strain cot1, hits give low values 1.01 | locus YPL051W, strain arl3, hits give low values 0.999 | locus YPL078C, strain atp4, hits give low values 1.01 | locus YPL106C, strain sse1, hits give low values 1.06 | locus YPL240C, strain hsp82, hits give low values 0.99 | locus YPL256C, strain CLN2, hits give low values 0.98 | locus YPR119W, strain clb2, hits give low values 0.997 | locus YPR141C, strain kar3, hits give low values 0.969 | locus YPR163C, strain tif3, hits give low values 1.01 | locus YPR167C, strain met16, hits give low values 0.993 | strain wtn01, hits give low values 1
